FLuc inh = blocks purified firefly luciferase enzyme activity; P08659; purified P. pyralis luciferase, luminescence, biochemical; Potency, µM (highest dose often 115 µM), usual class: inhibitors; 76,000 tested, 2.5% active; AID 1347043; further: nearly all actives have a fitted effect of over 65% in size
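Luminescence read by CCD imaging after purified firefly luciferase (10nM final) was added to substrate buffer holding 10uM D-luciferin and 10uM ATP, pH 7.5, pre-dosed with compound.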
HEK cytotox = kills HEK 293 cells. HEK 293 viability, ATP luminescence (CellTiter-Glo), 48-72 h. Potency, µM (highest dose often 115 µM), without a hit: top-dose activity change, negative = cytotoxicity, hits mostly inhibitors. 94,000 tested, 6.6% active; further: nearly all actives have a fitted effect of over 60% in size
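250 HEK 293 cells/well; compound by pintool; incubated 48 or 72 hr at 37 degree Celsius; CellTiter-Glo added, 10 min RT, luminescence imaged.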
NIH3T3 tox = NIH 3T3 cell cytotoxicity. Potency, µM (titrated, usually from 96.7 µM), without a hit: at the top dose activity change, negative = cytotoxicity, actives largely listed as inhibitors. 94,000 tested, 4.3% active. NIH 3T3 viability, CellTiter-Glo ATP luminescence, 48-72 h. AID 1345082; further: nearly all actives have a fitted effect of over 55% in size
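Cells were seeded at 400 per well, treated with pin-transferred compound, and kept 48 or 72 hr at 37 °C before CellTiter-Glo addition and luminescence imaging of cellular ATP.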
NPR1 antag = human Npr1 receptor antagonism. P16066. HEK293 hNpr1 GloSensor cGMP, ANP-stimulated luminescence. Potency, µM (doses to about 46.3 µM), without a hit: at the top dose activity change, negative = inhibition, usual class: inhibitors. 76,000 tested, 1.6% active. AID 1347048; calls by dose curve; further: nearly all actives have a fitted effect of over 60% in size
Target sequence (P16066 whole entry, looked up): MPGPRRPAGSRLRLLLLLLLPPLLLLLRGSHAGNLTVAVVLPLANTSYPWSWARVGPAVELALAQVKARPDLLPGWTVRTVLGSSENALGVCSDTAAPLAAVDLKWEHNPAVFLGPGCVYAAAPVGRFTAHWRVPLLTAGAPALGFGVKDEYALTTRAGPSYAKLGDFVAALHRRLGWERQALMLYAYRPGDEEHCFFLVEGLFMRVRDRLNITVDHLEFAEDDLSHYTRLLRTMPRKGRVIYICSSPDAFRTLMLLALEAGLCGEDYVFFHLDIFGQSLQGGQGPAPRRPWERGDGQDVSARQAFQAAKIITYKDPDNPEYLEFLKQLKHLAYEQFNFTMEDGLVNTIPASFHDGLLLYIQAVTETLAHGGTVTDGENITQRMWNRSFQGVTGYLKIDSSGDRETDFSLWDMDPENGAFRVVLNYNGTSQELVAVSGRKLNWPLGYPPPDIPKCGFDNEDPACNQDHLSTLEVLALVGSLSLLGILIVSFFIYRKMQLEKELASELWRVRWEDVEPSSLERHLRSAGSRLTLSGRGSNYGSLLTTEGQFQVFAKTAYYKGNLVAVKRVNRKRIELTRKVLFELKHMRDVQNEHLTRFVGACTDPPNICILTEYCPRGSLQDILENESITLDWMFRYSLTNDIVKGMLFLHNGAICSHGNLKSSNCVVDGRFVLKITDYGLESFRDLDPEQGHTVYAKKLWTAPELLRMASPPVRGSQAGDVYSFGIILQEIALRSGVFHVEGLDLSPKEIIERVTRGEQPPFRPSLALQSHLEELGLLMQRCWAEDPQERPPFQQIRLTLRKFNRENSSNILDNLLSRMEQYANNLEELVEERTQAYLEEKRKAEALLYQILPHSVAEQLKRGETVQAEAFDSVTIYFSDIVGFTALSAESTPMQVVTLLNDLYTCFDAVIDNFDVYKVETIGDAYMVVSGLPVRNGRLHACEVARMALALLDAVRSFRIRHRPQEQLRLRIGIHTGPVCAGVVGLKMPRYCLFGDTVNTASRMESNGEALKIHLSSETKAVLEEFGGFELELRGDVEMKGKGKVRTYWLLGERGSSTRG
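HEK293 cells stably expressing human Npr1 and cGMP GloSensor pGS-40F, loaded 2 h with 2% GloSensor reagent, given compound 30 min at room temperature. Luminescence read before and 20 min after 0.1 nM hNppA.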
The depositor's hits bear a star; i = inactive; ? = inconclusive; . = no result given; [ ] = dose if it differs, or a comment. Compounds with a hit are over-represented: about 11% of the library has one in this group of screens. Unless noted, the call rests on the fitted dose curve; in most records, active means well fitted curve in the direction sought with a large enough effect; inconclusive means small, poorly fitted or top-dose-only effect, or another doubt; inactive means no such curve, though single readings can be large; an effect the other way counts as inactive or inconclusive. On the % scale 0 is the no-effect control and ±100 the full control effect; potency means the concentration at half of the fitted maximal effect.

SMILES	FLuc inh	HEK cytotox	NIH3T3 tox	NPR1 antag
COCC1CN(C)CC12CCN(C(=O)c1cc3ccccc3[nH]1)CC2 (centres undefined)	?	89µM*	-18%	-18%
COc1ccccc1-c1cccc(CN2CCCC(C(=O)N3CCCC(C)C3)C2)c1 (centres undefined)	.	40µM*	?	.
CC1=C[C@@H](CN2CCN(c3ccccc3)CC2)[C@H](C(C)C)C[C@H]1Cc1nnc(-c2cncn2C)o1	i	35µM*	?	0%
CC(C)CN1CCN(c2cc(Cl)ncn2)C(=O)C1	i	?	-33%[138 µM]	18%[70.6 µM]
CSc1ccc(-c2cccc(C(=O)NCCNC(=O)c3ccc(C(F)(F)F)cc3)c2)cc1	.	-5%	-21%	.
COC[C@@H]1CN(Cc2cn(C)nc2C)C[C@H]1c1ccncc1	i	-4%	-17%	-8%
COc1ccc(Nc2ccnc(N3CCC(NC(=O)c4ccccc4F)CC3)n2)cc1	.	50µM*	?	.
CC(=O)N1CCC(N2C[C@H](O)C[C@H]2c2nc(-c3ccccc3)no2)CC1	i	0%[172 µM]	-5%[138 µM]	1%[70.6 µM]
O=C(NC1CC1)C1c2ccccc2C(=O)N(C2CCCCC2)C12CCCCC2 (centres undefined)	i	32µM*	?	-6%
COc1ccc(C(=O)NC[C@@H]2C=C(C)[C@H](Cc3nc4ccncc4[nH]3)C[C@H]2C(C)C)cc1	i	89µM*	?	-27%[70.6 µM]
O=C(NCc1ccccc1)N1CC(Oc2cccc(-c3nc(-c4ccccc4)no3)c2)C1	i	18µM*	?	-20%
O=C1NCCCCCCN(Cc2ccncc2)[C@@H]2CN(C(=O)c3cccs3)CC[C@@H]12	i	i	-5%	5%
Nc1ncccc1CN1CC(COc2ccccc2)C2(C1)CN(c1ccccc1)C2 (centres undefined)	i	35µM*	40µM*	-30%[70.6 µM]
CC(C)(C)c1cc(C[C@H]2CNCC[C@H]2CC(=O)N2CCC(Cc3ccccc3)CC2)no1	i	22µM*	28µM*	3%
COc1ccccc1-c1cccc(CN2CCC(NC(=O)c3ccc(C)cc3)CC2)c1	.	50µM*	?	.
N#Cc1ccc(CN2CCC(c3nc4ccc(F)cc4c(=O)[nH]3)CC2)cc1	.	-29%	-21%	.
C#CCNC(=O)c1cn2cc(-c3ccc(F)cc3)sc2n1	.	?	-32%[138 µM]	.
O=C(NCc1ccccc1)c1noc(-c2ccc3c(c2)OCO3)n1	40µM*	?	?	-1%
Cc1cccc(C(=O)NC2CCCN(Cc3ccc(-c4cc(C)cc(C)c4)cc3)C2)c1 (centres undefined)	.	40µM*	?	.
CN(Cc1cccc(-n2cccn2)c1)Cc1nc(-c2cccs2)no1	i	79µM*	-24%	-8%
CN(C)c1ccc(CN2Cc3[nH]cnc3C[C@H]2c2nc(-c3ccccc3)no2)cc1	40µM*	?	?	-4%[70.6 µM]
CN(Cc1cccc(C(F)(F)F)c1)Cc1ccccn1	.	-19%[172 µM]	-28%[138 µM]	.
COCC(=O)N1CCN(C(=O)c2nc3cccnc3n(C3CCCC3)c2=O)CC1	.	-4%	-19%	.
COc1ccc(NC(=O)c2c(OC)cc(=O)n3c2CCCC3)cc1	i	-8%	?	-6%
O=C(Nc1nccs1)c1ccc2c(c1)OCCN(c1ccccc1)C2	?	-26%[172 µM]	?	-18%[70.6 µM]
SMILES	FLuc inh	HEK cytotox	NIH3T3 tox	NPR1 antag
O=C(Nc1ccc2c(c1)OCCO2)c1nn(CC2CC2)c2c1CNCC2	.	-6%	-28%	.
CCc1ccc(N2CC(c3noc(-c4ccc(OC)nc4OC)n3)CC2=O)cc1 (centres undefined)	i	45µM*	?	-20%
Clc1ccccc1Nc1cnc2ccc(N3CCOCC3)nn12	i	?	?	?
CCn1cc(CN2CCC(N3C(=O)C4(CCCC4)C3c3ccccc3)CC2)cn1 (centres undefined)	i	-2%	0%	1%
O=C(NCc1ccc(N2CCOCC2)cc1)c1cccc2c1CCN2C(=O)c1ccccc1	40µM*	-13%	-10%	-19%
CC(C)c1nc2c(c(-c3ccc(O)cc3)n1)CN(CC1CCCCC1)CC2	i	-12%	-19%	-1%
COc1ccc(S(=O)(=O)NC[C@H]2COCc3nc4ccc(C)cc4n32)cc1	i	?	89µM*	?
CCN1c2cc(C(=O)NCc3ccc(C)cc3)ccc2C(=O)N2CCCCCC21 (centres undefined)	i	?	?	-8%
Cc1oc(C(O)c2ccccc2F)nc1C(=O)Nc1ccc2[nH]ccc2c1 (centres undefined)	63µM*	100µM*	?	-8%[70.6 µM]
COc1ccccc1-c1cccc(CN2CCCC(C(=O)N3CCN(c4ncccn4)CC3)C2)c1 (centres undefined)	.	16µM*	?	.
O=C1N(Cc2ccc(F)cc2)C[C@H]2CN(Cc3cnc4ccccc4c3)CCN12	i	?	71µM*	?
O=C(NC1CCCN(Cc2ccc(-c3cncnc3)cc2)C1)c1ccncc1 (centres undefined)	.	?	-22%	.
CSc1ccc(-c2cccc(CN3CCC(NC(=O)c4ccccc4C)CC3)c2)cc1	.	-35%	-23%	.
CCCCNC(=O)c1cccc2c1CCN2C(=O)c1ccc(F)cc1	i	?	-23%	5%
COc1ccc([C@H]2C[C@@H](O)[C@@H](O)[C@@H]2NCc2cccc(C#N)c2)cc1	i	-24%[172 µM]	89µM*	-3%[70.6 µM]
COc1ccc(NC(=O)c2ccc3c(c2)N(C)C2CCCCCN2C3=O)cc1Cl (centres undefined)	i	45µM*	40µM*	-7%
COc1ccccc1C(=O)N1CC(=O)N(CCCc2ccccc2)CC(O)C1 (centres undefined)	.	?	-19%	.
O=C(COc1ccccc1)Nc1cccn2nc(C3CCC3)nc12	i	?	?	3%
Cc1ccccc1C(=O)NC1CCN(Cc2cccc(-c3ccc(F)c(F)c3)c2)CC1	.	50µM*	?	.
OC(c1cccc(C(F)(F)F)c1)c1nc(Nc2cccc(Cl)c2)n[nH]1 (centres undefined)	i	63µM*	50µM*	?
COc1ccccc1-n1c(=O)c(C(=O)N2CCN(C(=O)Nc3ccc(Cl)cc3)CC2)nc2cccnc21	.	i	-14%	.
O=C(NC1CC1)C1CCCCN1Cc1ccc(-c2ccsc2)cc1 (centres undefined)	.	?	79µM*	.
O=S(=O)(Cc1ccccc1)Nc1cnc2c(c1)CCC2	.	i	-10%	.

Screening data: PubChem BioAssay, National Center for Advancing Translational Sciences (NCATS)
